Marburg entry inh – blocks Marburg virus binding to or entry into cells. Marburg virus pseudotyped entry inhibition, cell reporter. Potency, µM (highest dose often 37.8 µM), without a hit: top-dose activity change, negative = inhibition, usual class: inhibitors. 300,000 tested, 1.8% active; calls by dose curve; tested in HEK293 cells; note: potency is the fitted concentration of half-maximal effect
Vaccinia mCherry – inhibitors of vaccinia virus infection (mCherry reporter signal); 310,000 tested, 0.63% active; Potency, µM (top dose mostly 36.5 µM), for inactives: at the highest dose activity change, negative = inhibition, most hits filed as inhibitors; Vaccinia virus mCherry reporter infection, fluorescence; calls by dose curve; tested in A549 cells; note: potency is the fitted concentration of half-maximal effect; nearly all actives have a fitted effect of over 35% in size
LASV entry inh – blocks Lassa virus binding to or entry into cells. AID 540256. 300,000 tested, 1.2% active. Potency, µM (series often up to 37.9 µM), without a hit: at the highest dose activity change, negative = inhibition, hits mostly inhibitors. Lassa virus pseudotype entry inhibition, cell reporter; calls by dose curve; tested in HEK293 cells; note: potency is the fitted concentration of half-maximal effect; nearly all actives have a fitted effect of over 50% in size
Vaccinia Venus – vaccinia inhibition (Venus reporter); Vaccinia virus Venus reporter expression, fluorescence; Potency, µM (highest dose often 36.5 µM), without a hit: at the top dose activity change, negative = inhibition, hits mostly inhibitors; 330,000 tested, 0.46% active; AID 720580; calls by dose curve; tested in A549 cells; note: potency is the fitted concentration of half-maximal effect; nearly all actives have a fitted effect of over 30% in size
FMDV inh – antivirals against foot and mouth disease virus; FMDV antiviral cell-based qHTS; Potency, µM (highest dose often 57.9 µM), inactives show at the top dose activity change, negative = inhibition, actives largely listed as inhibitors; 410,000 tested, 1.2% active; AID 1159524; calls by dose curve; tested in HEK293T cells; note: read-out not given here; potency is the fitted concentration of half-maximal effect; nearly all actives have a fitted effect of over 45% in size
HCMV antiviral – human cytomegalovirus inhibition; HFF cells, HCMV-luciferase reporter, 72 h; active compounds read low; activity change, negative = inhibition, % at 57.5 µM; 410,000 tested, 4.5% active; AID 1259415; in the data active = activity change below about -60%; inconclusive = no clear call, values can overlap the other calls; inactive = above about -39%
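Luciferase read-out from HCMV-luciferase-infected HFFs (MOI 1 PFU/cell) 72 h post infection at 37C; compounds added after 16 h cell attachment; activity normalized between buffer-only basal and Salinomycin (10uM) inhibitor controls.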
Starred values were filed as active, the others as inactive; i = inactive; ? = inconclusive; / = no result shown; ! = not confirmed by another sample; [ ] = dose if it differs, or a comment. In the library only some 6.5% were active in any assay of this set; here they are far more common. % is set by controls: 0 for no effect and ±100 for the full control effect.

SMILES	Marburg entry inh	Vaccinia mCherry	LASV entry inh	Vaccinia Venus	FMDV inh	HCMV antiviral
CCOC(=O)/C=C/[C@@H](CCc1ccccc1)NC(=O)C(F)(F)F	/	/	/	/	/	-11.6
COc1cccc(/C=C2\SC(=O)N(CCC(=O)NNC(=O)c3cccc(Cl)c3)C2=O)c1	-18.5%	i	1.58µM*	-7.0%	12.5%	6.7
COc1cccc(S(=O)(=O)N2CCN(c3nc(-c4cccs4)nc4ccccc34)CC2)c1	/	-5.5%	/	-11.4%	/	/
O=C(COC(=O)c1ccc(C(F)(F)F)cc1)NC(=O)C1CCCCC1	/	-14.8%	/	-11.2%	/	/
O=C1CCCc2cc(S(=O)(=O)NCC3CCC(C(=O)Nc4ccc(Cl)cc4)CC3)ccc2N1 (stereo not given)	/	-21.2%	?	-15.0%	-17.1%	-28.6
O=C1c2ccccc2C(=O)N1CCc1nc2ccccc2c(=O)n1Cc1ccco1	-1.6%	/	-1.9%	-8.1%	28.2µM*	29.3
CC(C)CCNC(=O)Cn1c(SCc2cccc(F)c2)nc2ccncc21	/	i	/	-16.7%	/	/
CC(=O)N1CCN(CC(=O)Nc2ccccc2Sc2ccccc2)CC1	?	-18.3%	10µM*	-18.5%	0.0%	-26.2
CCCCCn1c(CN2CCN(c3cc(Cl)ccc3C)CC2)nc2c1c(=O)[nH]c(=O)n2C	16.4µM*	/	?	/	28.2µM*	?
CC1(O)/C=C\C=C(\CO)C2CC(C)(C)C2(O)CC1 (stereo not given)	/	/	/	/	-9.6%	/
c1ccc(Nc2nc(-c3ccoc3)nc3ccccc23)cc1	/	/	/	/	-14.2%	/
CCn1c(/N=C/c2ccccc2NS(=O)(=O)c2ccc(C)cc2)nc2ccccc21	?	i	11.2µM*	-11.4%	3.4%	/
CC(C)CN(CC(C)C)CC(O)COc1ccccc1Br (stereo not given)	?	-25.7%	?	-24.0%	?	-75.5*
COc1ccc(/C(O)=C2\C(=O)C(=O)N(CCN(C)C)[C@H]2c2cccc(OC)c2OC)cc1	-16.1%	/	/	/	/	/
Cc1cc(=O)[nH]c(NN=Cc2cc(Br)ccc2O)n1	2µM*	2µM*	10µM*	?	-4.3%	-99.8*
N#CC1=C(N)Oc2c(ccc3cccnc23)C1c1cccnc1 (stereo not given)	?	/	?	/	-20.6%	-99.4*
CCOC(=O)C(NC(=O)CCl)(Nc1sc(C)c(CC)c1C#N)C(F)(F)F (stereo not given)	-41.3%	10µM*	?	?	?	?
CN(C)c1ccc(-c2nc3ccccn3c2Nc2ccc3c(c2)OCCO3)cc1	?	-13.3%	5.7%[46.1 µM]	-6.5%	16.8%	-95.9*
Cc1ccc(CCNC(c2ccc(F)cc2)c2nnc(-c3ccccc3Cl)o2)cc1 (stereo not given)	?	-6.5%	?	-5.2%	2.4%	10.2
CC(C)n1cc(CN2CCCC(C(=O)Nc3cccc(-c4cc5ccccc5[nH]4)c3)C2)cn1 (stereo not given)	?	11.2µM*	7.08µM*	?	?	-33.0
CCc1ccc(OCCn2c(CCNC(=O)C3CCCCC3)nc3ccccc32)cc1	/	18.7%	/	-13.0%	/	/
CCN(CC)C(=O)c1cccc(-c2csc(C(C)(O)c3ccncc3)n2)c1 (stereo not given)	/	1.3%	/	-23.0%	25.1µM*	-31.6
COc1cc([C@@H]2c3cc4c(cc3[C@H](OC(C)=O)[C@H]3COC(=O)[C@@H]23)OCO4)cc(OC)c1OC	/	?	/	-24.8%	/	/
CCCCc1ncc(CN2CCC(CC3CCCCO3)(C(=O)OCC)CC2)[nH]1 (stereo not given)	?	i	25.9%[46.1 µM]	-8.9%	16.3%	-25.2
COc1ccc(Oc2ncc3nc(-c4ccc(F)cc4)c(=O)n(CCC#N)c3n2)cc1	/	/	/	/	-9.4%	/
SMILES	Marburg entry inh	Vaccinia mCherry	LASV entry inh	Vaccinia Venus	FMDV inh	HCMV antiviral
CNc1c(Br)cc(C(O)C2=CCc3ccccc32)cc1Br (stereo not given)	/	-21.7%	/	-16.5%	/	/
C/C=C(/CCC1NCCc2c1[nH]c1ccccc21)[Si](C)(C)C (stereo not given)	?	-27.8%	?	?	28.2µM*	26.0
CC1CCCN(CCCNC(=O)c2ccc3c(c2)N(Cc2ccccc2F)C(=O)c2ccccc2S3(=O)=O)C1 (stereo not given)	?	?	-19.1%[46.1 µM]	-26.3%	2.9%	-70.2*!
Cc1cc(C)n(CC(=O)N2CCC(n3c(C(C)C)nc4cccnc43)CC2)n1	/	0.1%	/	17.2%	-0.9%	/
O=C(Nc1nc2ccccc2n1CCN1CCOCC1)c1cn(-c2ccccc2)nc1-c1ccccc1	?	28.2µM*	?	?	0.0%	?
Cn1nnnc1SCC(=O)Nc1nc2c(s1)CCCC2	?	-1.2%	-6.7%	-14.6%	/	106.9
C[C@@H]1CC[C@H]2C(=O)N(CC3CCCCC3)C[C@H](O)CN2[C@@H]1c1ccc(Br)cc1	-0.3%[14.2 µM]	/	/	/	/	/
COc1ccc(CNC(=O)c2cnc(N3CCN(Cc4ccccc4C#N)C3=O)s2)cc1OC	/	/	/	/	/	0.4
Cc1cc(SCC#N)n2nc(C)c(-c3ccccc3)c2n1	-15.3%	?	-18.4%	-26.7%	-10.4%	-72.8*
CCOC(=O)N1CCc2c(sc3c2C(=O)NC(c2ccc(N(C)C)cc2)N3)C1 (stereo not given)	?	-22.2%[7.34 µM]	?	-18.0%[7.34 µM]	0.0%	-14.4
Clc1ccc(/C=C/c2ccc3ccccc3n2)cc1Cl	/	-10.9%	/	-25.1%	/	/
Cc1ccc2oc(=O)c3cc(C(=O)N(Cc4ccccc4)C(C)C)sc3c2c1	-0.9%[46.1 µM]	-12.0%	?	2.2%	-28.8%	-105.3*
CCCOc1cccc(-c2cc(C(=O)N/N=C/c3ccccn3)c3ccccc3n2)c1	?	?	?	-6.7%	-25.3%	-113.1*
COc1ccc(C(=O)NC(Nc2ccc(C)cc2)C(Cl)(Cl)Cl)cc1 (stereo not given)	?	-23.8%	-11.0%	-22.0%	?	-72.1*
COc1ccc(C2=NS(=O)(=O)N(C)C(C(=O)N3CCc4ccccc4C3)=C2)cc1OC	/	-21.2%	/	-7.0%	28.2µM*	-27.9
CC1=C(C(=O)OCc2ccccc2)C(c2ccccc2Cl)NC(=O)N1C (stereo not given)	-0.3%	-0.7%	-15.8%	-17.0%	17.8µM*	-20.1
O=[N+]([O-])c1ccc(-c2csc(N3CCc4ccccc4C3)n2)cc1	18.3%	i	-0.3%	-15.1%	-0.8%	-6.7
CCc1ccc(NC(=O)C2CCC(CNS(=O)(=O)c3cccs3)CC2)cc1 (stereo not given)	7.3%[46.1 µM]	0.2%	14.1%[46.1 µM]	-8.3%	16.2%	-2.4
COc1cnc(-c2ccccn2)nc1N(C)C	?	?	?	-27.4%	-9.9%	-98.8*
COc1ccc(NC(C)=[N+](C)CCNS(=O)(=O)c2ccc(Cl)cc2)cc1Cl	/	/	/	/	-5.7%	43.8
